Data as given in the supplement of paper PMC8728848.
The sample as a whole holds a higher share of the strongest signals than the screen did.

Key:
Assay in all cases: glycan array binding signal (z-score within array); higher = stronger binding
Settings in all cases: glycan notation: IUPAC condensed, linker removed
[1] = biological target: 3dGal(b1-3)[Fuc(a1-4)]Glc
Outline: (§1)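 Negative Z-scores can be read as non-binding. The Z-score is calculated within each array and then averaged across arrays of one protein sequence at different concentrations or buffers and across linkers. Arrays, 3228 in all, were curated from the Consortium for Functional Glycomics database and kept only where the protein sequence was available.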

[2] = biological target: Fuc(a1-3)[3dGal(b1-4)]Glc
Outline: as §1

[3] = biological target: Fuc(a1-3)[Gal(b1-4)]GlcNAc(b1-3)Gal(b1-4)Glc
Outline: as §1

[4] = biological target: Fuc(a1-3)[Gal6S(b1-4)]GlcNAc(b1-3)Gal(b1-4)Glc
Outline: as §1

[5] = biological target: Gal(a1-6)Glc
Outline: as §1

[6] = biological target: Gal(b1-4)Glc
Outline: as §1

[7] = biological target: Gal(b1-4)GlcNAc(b1-2)Man(a1-3)[Man(a1-6)]Man(b1-4)GlcNAc(b1-4)GlcNAc
Outline: as §1

[8] = biological target: Gal(b1-4)GlcNAc(b1-3)[Fuc(a1-3)[Gal(b1-4)]GlcNAc(b1-6)]Gal(b1-4)Glc
Outline: as §1

[9] = biological target: Glc(a1-3)Glc
Outline: as §1

[10] = biological target: Glc(a1-4)Glc(a1-4)Glc(a1-4)Glc(a1-4)Glc(a1-4)Glc(a1-4)Glc(a1-4)Glc
Outline: as §1

[11] = biological target: Glc(a1-4)Glc(a1-4)Glc(a1-4)Glc(a1-4)Glc(a1-4)Glc(a1-4)Glc(a1-4)Glc(a1-4)Glc(a1-4)Glc
Outline: as §1

[12] = biological target: Glc(a1-4)Glc(a1-4)Glc(a1-4)Glc(a1-4)Glc(a1-4)Glc(a1-4)Glc(a1-4)Glc(a1-4)Glc(a1-4)Glc(a1-4)Glc(a1-4)Glc
Outline: as §1

[13] = biological target: Glc(a1-4)Glc(a1-4)Glc(a1-4)Glc(a1-4)Glc(a1-4)Glc(a1-4)Glc(a1-4)Glc(a1-4)Glc(a1-4)Glc(a1-4)Glc(a1-4)Glc(a1-4)Glc
Outline: as §1

[14] = biological target: Glc(a1-6)Glc(a1-6)Glc
Outline: as §1

[15] = biological target: Glc(b1-3)Glc(b1-3)Glc(b1-3)Glc
Outline: as §1

[16] = biological target: Glc(b1-6)Glc
Outline: as §1

[17] = biological target: GlcA(b1-3)Gal(b1-4)Glc
Outline: as §1

[18] = biological target: GlcNAc(b1-2)[GlcNAc(b1-4)]Man(a1-3)[GlcNAc(b1-2)[GlcNAc(b1-4)][GlcNAc(b1-6)]Man(a1-6)][GlcNAc(b1-4)]Man(b1-4)GlcNAc(b1-4)GlcNAc
Outline: as §1

[19] = biological target: GlcNAc(b1-3)[GlcNAc(b1-6)]Gal
Outline: as §1

[20] = biological target: GlcNAc(b1-4)GlcNAc(b1-4)GlcNAc(b1-4)GlcNAc(b1-4)GlcNAc(b1-4)GlcNAc
Outline: as §1

[21] = biological target: Kdn(a2-3)Gal(b1-3)GlcNAc(b1-3)Gal(b1-4)Glc
Outline: as §1

[22] = biological target: Kdn(a2-3)Gal(b1-4)[Fuc(a1-3)]GlcNAc(b1-3)Gal
Outline: as §1

[23] = biological target: Man(a1-3)Man
Outline: as §1

[24] = biological target: Man(a1-3)Man(b1-4)GlcNAc
Outline: as §1

[25] = biological target: Man(b1-4)Man(b1-4)Man(b1-4)Man(b1-4)Man(b1-4)Man
Outline: as §1

[26] = biological target: Neu5Ac(a2-3)Gal(b1-3)GlcNAc(b1-3)[Fuc(a1-3)[Gal(b1-4)]GlcNAc(b1-6)]Gal(b1-4)Glc
Outline: as §1

[27] = biological target: Neu5Ac(a2-3)Gal(b1-4)Glc
Outline: as §1

[28] = biological target: Neu5Ac(a2-3)Gal(b1-4)[Fuc(a1-3)]GlcNAc(b1-6)Gal(b1-4)Glc
Outline: as §1

[29] = biological target: Neu5Ac(a2-3)Gal6S(b1-4)[Fuc(a1-3)]GlcNAc(b1-3)Gal(b1-4)Glc
Outline: as §1

[30] = biological target: Neu5Ac(a2-6)Gal(b1-3)GlcNAc(b1-3)[Fuc(a1-3)[Gal(b1-4)]GlcNAc(b1-6)]Gal(b1-4)Glc
Outline: as §1

[31] = biological target: Neu5Ac(a2-8)Neu5Ac(a2-8)Neu5Ac(a2-3)Gal(b1-4)Glc
Outline: as §1

[32] = biological target: Neu5Ac9Me(a2-3)Gal(b1-4)Glc
Outline: as §1

[33] = biological target: Neu5Gc(a2-6)Gal(b1-4)GlcNAc(b1-2)Man(a1-3)[Neu5Gc(a2-6)Gal(b1-4)GlcNAc(b1-2)Man(a1-6)]Man(b1-4)GlcNAc(b1-4)GlcNAc
Outline: as §1

[34] = biological target: Xyl(b1-2)[Man(a1-3)][Man(a1-6)]Man(b1-4)GlcNAc(b1-4)[Fuc(a1-3)]GlcNAc
Outline: as §1

B1: ZG16p (Homo sapiens), O60844 (protein)
chain: ARSSSYSGEYGGGGGKRFSHSGNQLDGPITALRVRVNTYYIVGLQVRYGKVWSDYVGGRNGDLEEIFLHPGESVIQVSGKYKWYLKKLLFVTDKGRYLSFGKDSGTSFNAVPLHPNTVLRFISGRSGSLIDAIGLHWDVYPSSCSRC
B1 was tested, and the “glycan array binding signal (z-score)” value [1] was -0.327, the “glycan array binding signal (z-score)” value [2] was -0.025 and the “glycan array binding signal (z-score)” value [3] was -0.178. For the same binder, the “glycan array binding signal (z-score)” value [4] was -0.328, the “glycan array binding signal (z-score)” value [5] was -0.272 and the “glycan array binding signal (z-score)” value [6] was -0.133. For the same binder, the “glycan array binding signal (z-score)” value [7] was -0.273, the “glycan array binding signal (z-score)” value [8] was -0.328 and the “glycan array binding signal (z-score)” value [9] was 2.88. The “glycan array binding signal (z-score)” value [10] was 1.93, the “glycan array binding signal (z-score)” value [11] was 1.95 and the “glycan array binding signal (z-score)” value [12] was 4.4. The “glycan array binding signal (z-score)” value [13] was 2.82, the “glycan array binding signal (z-score)” value [14] was 0.475 and the “glycan array binding signal (z-score)” value [15] was 0.797. For the same binder, the “glycan array binding signal (z-score)” value [16] was 2.7, the “glycan array binding signal (z-score)” value [17] was -0.328 and the “glycan array binding signal (z-score)” value [18] was -0.42. For the same binder, the “glycan array binding signal (z-score)” value [19] was 0.435, the “glycan array binding signal (z-score)” value [20] was -0.328 and the “glycan array binding signal (z-score)” value [21] was -0.328. The “glycan array binding signal (z-score)” value [22] was -0.328, the “glycan array binding signal (z-score)” value [23] was 2.78 and the “glycan array binding signal (z-score)” value [24] was 2.31. For the same binder, the “glycan array binding signal (z-score)” value [25] was -0.328, the “glycan array binding signal (z-score)” value [26] was -0.328 and the “glycan array binding signal (z-score)” value [27] was -0.276. For the same binder, the “glycan array binding signal (z-score)” value [28] was -0.328, the “glycan array binding signal (z-score)” value [29] was -0.328 and the “glycan array binding signal (z-score)” value [30] was -0.328. The “glycan array binding signal (z-score)” value [31] was -0.328, the “glycan array binding signal (z-score)” value [32] was -0.328 and the “glycan array binding signal (z-score)” value [33] was -0.282. For the same binder, the “glycan array binding signal (z-score)” value [34] was -0.369.
